Shown are actives, neighbours in structure and some others; about 4% of the full set was active somewhere.
MazF activator: MazEF (E. coli) toxin RNase activation; hit rate 0.32% among 350,000; FAM/BHQ RNA-DNA oligo cleavage fluorescence, 5 h; activation, % at 20 µM; P0AE70; AID 504720; in the data active = activation above about 50%
Target sequence (P0AE70 whole entry, looked up): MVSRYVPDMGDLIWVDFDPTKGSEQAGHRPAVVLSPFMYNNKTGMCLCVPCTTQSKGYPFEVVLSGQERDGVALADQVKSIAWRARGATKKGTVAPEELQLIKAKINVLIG
FBA Mtb inh: Mtb fructose-bisphosphate aldolase inhibition. P9WQA3. purified M. tuberculosis FBA, fluorescence read-out. inhibition, % at 1 µM. hit rate 2.3% among 360,000; in the data active = inhibition above about 27%;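 note: 0% = vehicle and 100% = reference inhibitor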
Target sequence (P9WQA3 whole entry, looked up): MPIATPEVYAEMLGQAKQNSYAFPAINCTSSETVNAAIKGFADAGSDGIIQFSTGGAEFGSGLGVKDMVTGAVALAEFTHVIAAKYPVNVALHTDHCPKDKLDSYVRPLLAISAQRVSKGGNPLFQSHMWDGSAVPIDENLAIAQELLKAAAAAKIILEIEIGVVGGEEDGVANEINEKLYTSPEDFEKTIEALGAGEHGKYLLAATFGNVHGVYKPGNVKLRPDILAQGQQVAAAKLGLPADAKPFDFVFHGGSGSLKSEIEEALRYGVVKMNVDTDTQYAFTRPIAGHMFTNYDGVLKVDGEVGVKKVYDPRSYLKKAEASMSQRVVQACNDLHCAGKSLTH
CCHFV vOTU inh: blocks the CCHF virus ovarian tumor domain protease; hit rate 0.55% among 370,000; inhibition, % at 11.5 µM; CCHFV vOTU protease, Pep-AMC fluorescence; in the data active = inhibition above about 30%; note: 0% = vehicle wells with enzyme and 100% = no enzyme wells
Mtb betalactam: beta-lactam sensitization of Mtb H37Rv; M. tuberculosis H37Rv growth with meropenem, percent inhibition; inhibition, % at 25 µM; hit rate 0.27% among 330,000;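 note: growth measured after seven days incubation then overnight dye step; 0% = bacteria only wells and 100% = bacteria with antibiotic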
GDH-TPI counter-1: inhibits GDH-TPI coupling enzymes, artifact for Mtb FBA screen | AID 588335 | inhibition, % at 4.8 µM | GDH-TPI coupled enzyme counterscreen, NADH absorbance | hit rate 1.2% among 360,000; in the data active = inhibition above about 30%;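 note: 0% = DMSO wells and 100% = wells lacking the enzyme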
Mtb FBA inh conf: confirmation of M. tuberculosis fructose-bisphosphate aldolase inhibitors; shares compounds with FBA Mtb inh; purified M. tuberculosis FBA, fluorescence read-out; inhibition, % at 1 µM; hit rate 78% among 5,600; AID 651616; in the data active = inhibition above about 27%;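 note: 0% = vehicle wells and 100% = reference inhibitor wells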
GDH-TPI counter-2: counter-screen for M. tuberculosis FBA inhibitors: GDH-TPI coupled enzyme inhibition | shares compounds with FBA Mtb inh | GDH-TPI coupled enzyme counterscreen, fluorescence | inhibition, % at 1 µM | hit rate 81% among 5,600; in the data active = inhibition above about 10%
GDH-TPI dose: counter-screen for M. tuberculosis FBA inhibitors: GDH-TPI dose response; shares compounds with FBA Mtb inh; GDH-TPI coupled enzyme assay, fluorescence, artifact counterscreen; IC50, µM; hit rate 79% among 170; AID 652145
Numbers without * were called inactive; / = not tested or not shown; + = active, no number. Unless noted, the rule behind the calls is not given here.

SMILES	MazF activator	FBA Mtb inh	CCHFV vOTU inh	Mtb betalactam	GDH-TPI counter-1	Mtb FBA inh conf	GDH-TPI counter-2	others
O=C(CCc1ccccc1)N[C@H]1[C@H](OCc2ccccc2)CCC[C@@]12C(=O)N(Cc1ccccc1)c1ccc(-c3ccccn3)cc12	/	/	0	/	/	/	/
Cc1ccc(N2C(=O)NC(=O)/C(=C/c3ccc(OC(=O)c4cccs4)cc3)C2=O)cc1	5	-5	3	93	4	/	/
CSc1nncn1/N=C/c1ccc([N+](=O)[O-])cc1	2	-1	-15	2	2	/	/
Clc1cncc(Cl)c1NNc1c2ccccc2nc2ccccc12	-1	39*	-54	3	3	81*	66*
Cc1cc(OC(C)C(=O)NCc2ccncc2)c2c3c(c(=O)oc2c1)CCC3 (stereo not given)	9	64*	3	0	9	133*	93*
Cc1ccc(S(=O)(=O)NN2C(=O)c3ccccc3NC2(C)C)cc1	2	36*	-91	1	4	+	+
CCOc1ccccc1C(=O)Oc1ccc2ccc(=O)oc2c1	1	66*	-203	37	-9	83*	81*
COc1cccc(NC(=O)Cc2nnc(SCC(=O)c3ccccc3)n2C)c1	9	83*	13	/	5	161*	122*
COc1ccccc1-n1c(SCc2cc(=O)oc3cc(O)ccc23)nc2ccccc2c1=O	13	72*	7	37	8	2	2
COc1ccc(N2C3=C(C(=O)CC(C)(C)C3)C(c3ccccc3OC)C3=C2CC(C)(C)CC3=O)cc1	6	50*	-67	1	-2	76*	60*
COc1ccc2nc3oc(C(=O)N4CCC5(CC4)OCCO5)cc3cc2c1	1	50*	-25	4	13	187*	156*
COc1ccc(-n2cc(COC(=O)NCCc3c[nH]c4ccccc34)nn2)cc1	/	/	0	/	/	/	/
CCCCCc1nnc(NC(=O)NS(=O)(=O)c2ccc(C)cc2)s1	6	41*	13	-7	2	151*	121*
C=CCn1c(=O)c(C(=O)Nc2ccccc2C)c(O)c2ccccc21	3	-1	-5	/	18	/	/
O=C(/C=C/c1ccccc1)NCCc1nc2ccccc2[nH]1	2	2	7	-8	3	/	/
O=C(C(=O)N1CCC(CNS(=O)(=O)c2ccc(C(F)(F)F)cc2)CC1)c1cc2ccccc2o1	/	/	13	/	/	/	/
Cc1cccc(CN2CCC(C(=O)Nc3ccc(-n4nc(C)cc4C)cc3)CC2)n1	0	-4	-18	-9	-2	/	/
COC(=O)[C@]12C[C@H](CC(=O)N3CCOCC3)C(=O)N(Cc3cccc4ccccc34)C1=C[C@H](C1CCCC1)O[C@@H]2C	/	/	2	/	/	/	/
CCCCCCSc1ccc(-c2nc3ccc(C)cn3c2NCc2ccccc2)cc1	-4	17	-5	-4	2	/	/
CCOC(=O)c1c(-c2ccccc2)oc2ccc(OC(C)=O)cc12	-4	43*	-19	87	10	2	-4
Cc1ccc(S(=O)(=O)N(CC(=O)N/N=C/c2cccc(C)c2)c2cccc3cccnc23)cc1	6	1	1	59	-1	/	/
N#Cc1c(NCCCO)nc(-c2ccccc2)c2c1CCCC2	0	51*	-7	-5	21	58*	36*
COc1cccc(-c2coc3cc4oc(=O)c(CCC(=O)O)c(C)c4cc23)c1	0	3	16	0	0	/	/
CC(C)[C@@H](CO)N1Cc2nnn(Cc3ccccc3)c2-c2ccccc2S1(=O)=O	/	/	-6	/	/	/	/
CCCCOc1ccc(C(=O)NC2CCCCN(Cc3ccc(C)cc3)C2=O)cc1 (stereo not given)	/	/	10	/	/	/	/
SMILES	MazF activator	FBA Mtb inh	CCHFV vOTU inh	Mtb betalactam	GDH-TPI counter-1	Mtb FBA inh conf	GDH-TPI counter-2	others
CCC(C)[C@H](NC(=O)OC(C)(C)C)C(=O)N/N=C/c1ccc2cc(OC)ccc2n1 (stereo not given in full)	-5	33*	-7	-8	18	+	181*
O=C(NC1CCCCN(Cc2cccc(C(F)(F)F)c2)C1=O)c1cccc(C(F)(F)F)c1 (stereo not given)	/	/	19	/	/	/	/
Cc1ccc(C)c(N2CCN(C(=S)Nc3ccc4nc(N5CCOCC5)cc(C)c4c3)CC2)c1	2	27*	-21	1	9	89*	64*
CCOC(=O)[C@@]12CCCC3=C1N(CCC3)C(=O)[C@H]2CC(=O)NCCC(C)C	/	/	-1	/	/	/	/
O=c1[nH]c(=S)[nH]c2nc(-c3cccs3)cc(C(F)(F)F)c12	-8	32*	-5	-9	17	94*	76*
COc1ccc(-n2cc(CN[C@H]3CCCCNC3=O)c(-c3cccc(F)c3)n2)cc1	-1	57*	2	21	6	-4	-1
CN1OC[C@@H]2CN(Cc3ccc(Cl)cc3)[C@H](c3cccc(Br)c3)C[C@@H]21	-1	3	-8	/	-1	/	/
COc1ccc(C2Nc3ccccc3C(=O)N2NS(=O)(=O)c2ccc(C)cc2)cc1 (stereo not given)	-2	19	-32	-7	7	/	/
COc1ccc(-c2csc(-c3ccc(C(=O)O)cc3)n2)cc1	4	49*	-43	54	22	58*	43*
COCCCN1C(=O)[C@H](CC(=O)N2CCCCC2)[C@]2(C(=O)OC)CCCCC=C12	/	/	3	/	/	/	/
c1ccc(-n2cnnc2SCc2cn3cccnc3n2)cc1	-11	103*	-108	-3	-1	102*	76*
O=C(COC(=O)c1ccc([N+](=O)[O-])s1)NCc1ccccc1	-6	-3	-13	/	4	/	/
COc1ccc2oc(C(=O)OCC(=O)NC(C)c3ccccc3)c(C)c2c1 (stereo not given)	-2	39*	1	-1	-1	127*	85*
O=C(C1CCCN1S(=O)(=O)c1cccc([N+](=O)[O-])c1)N1CCN(c2ccccc2)CC1 (stereo not given)	/	/	5	/	/	/	/
CC1=C(C(=O)OCCOC(C)C)C(c2cccnc2)C2=C(CCCC2=O)N1 (stereo not given)	6	31*	-27	-8	4	+	+
CCC(C)[C@H](NC(=O)[C@H](CC(C)C)NC(=O)OC(C)(C)C)C(=O)N[C@@H](Cc1ccccc1)C(=O)OC (stereo not given in full)	/	/	19	/	/	/	/
COC(=O)c1sc2nc3c(cc2c1N)COC(C)(C)C3	2	3	-11	-1	12	/	/
N#Cc1c2c(c(NCCCN3CCOCC3)n3c1nc1ccccc13)CCC2	1	27*	3	-1	14	52*	60*
CC1CCc2nc(/C(C#N)=C/c3ccncc3)sc2C1 (stereo not given)	4	28*	-10	49	9	9	-4
CCC(=O)N(CCc1ccccc1)Cc1cc2cc3c(cc2[nH]c1=O)OCO3	-5	40*	-11	-11	14	36*	26*
COc1ccc(/C=C(\NC(=O)c2ccc(OC)cc2)C(=O)NC(CCSC)C(=O)O)cc1 (stereo not given)	4	2	2	-14	7	/	/
COc1ccc(C2C3=C(CCCC3=O)Nc3c(-c4ccccc4)c(C)nn32)cc1 (stereo not given)	2	97*	/	-4	45*	169*	135*

Source: PubChem BioAssay (several laboratories)
